This is a sample that favours compounds with a hit; in the whole collection about 19% have one here.
HT1080 IDH1KD tx – kills HT-1080 cells with IDH1 knockdown; HT-1080 IDH1 knockdown viability, ATP luminescence, 48 h; Potency, µM (top dose mostly 46.1 µM), without a hit: at the top dose activity, negative = toxicity, usual class: cytotoxic; actives 2% (n = 360,000);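 further: 0% = DMSO wells and -100% = cell-free medium wells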
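After a 2 h attachment period, IDH1KD HT-1080 cells took pin-transferred compound for 48 h at 37 °C; ATP-based luminescence after 10 min room-temperature reagent incubation reported viability.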
DT40 TDP1 CPT – growth inhibition of DT40 Tdp1-/-;hTDP1 cells with camptothecin (screen for TDP1 inhibitors); chicken DT40 Tdp1-/-;hTDP1 cells + 20 nM CPT, ATP luminescence, 48 h; Potency, µM (doses to about 46.2 µM), for inactives: at the highest dose activity change, negative = growth inhibition, most hits filed as inhibitors; actives 12% (n = 420,000); AID 686979; further: nearly all actives have a fitted effect of over 55% in size
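Cell growth measured by CellTiter-Glo luminescence after a minimum 48 h, 37 C compound exposure with 20 nM CPT in Tdp1-knockout DT40 cells stably expressing hTDP1, seeded 400/well; qHTS titration format.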
KB-3-1 tox – kills parental KB-3-1 adenocarcinoma cells; actives 1.4% (n = 400,000); Potency, µM (doses to about 46.1 µM), actives largely listed as cytotoxic; KB-3-1 viability, CellTiter-Glo ATP luminescence, 72 h; further: nearly all actives have a fitted effect of over 60% in size
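Viability of parental KB-3-1 cells, measured by CellTiter-Glo luminescence, followed a 72 h incubation at 37 °C with pinned compounds in phenol-red-free DMEM containing 10% FBS.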
TDP1 cell noCPT – qHTS for Inhibitors of human tyrosyl-DNA phosphodiesterase 1 (TDP1): qHTS in cells in absence of CPT; actives 15% (n = 420,000); Potency, µM (highest dose often 46.2 µM), without a hit: at the top dose activity change, negative = growth inhibition, hits mostly inhibitors; AID 686978, 2013; DT40 Tdp1-/- hTDP1 cells, no CPT, ATP luminescence, 48 h; further: nearly all actives have a fitted effect of over 55% in size
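Stably hTDP1-transfected Tdp1-null chicken DT40 cells were treated with library compounds minus camptothecin and grown for at least 48 hr at 37 °C, after which cellular ATP was quantified by luminescence.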
KB-V1 MDR tox – KB-V1 MDR subline cytotoxicity. KB-V1 MDR cells viability, CellTiter-Glo, 72 h. Potency, µM (series often up to 46.1 µM), actives largely listed as cytotoxic. actives 3.4% (n = 400,000); further: nearly all actives have a fitted effect of over 60% in size
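KB-V1, DMEM (no phenol red) + 10% FBS; cpd pin-transferred, titration series; 72 h, 37 degrees C; CellTiter-Glo, luminescence. Data normalized, curve-fit.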
HT1080-NT tox – kills 2HG-producing HT-1080-NT fibrosarcoma cells | HT-1080-NT fibrosarcoma viability, CellTiter-Glo ATP luminescence, 48 h | Potency, µM (doses to about 46.1 µM), inactives show top-dose activity, negative = less viability, usual class: cytotoxic | actives 1.6% (n = 360,000);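 further: NT is the 2HG producing partner of a matched IDH1 knockdown line; 0% = DMSO-treated cells and -100% = media-only wells without cells; nearly all actives have a fitted effect of over 55% in size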
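Read-out is CellTiter-Glo luminescence after 10 minutes at room temperature, following 48 hours' compound treatment of HT-1080-NT cells (750 cells/well, RPMI, 5% FBS, 37 degrees C).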
Numbers without * were called inactive; i = inactive; ? = inconclusive; / = no result shown; ! = a repeat was not active; [ ] = another dose, or the depositor's remark. The call rests on the fitted dose curve; in most records, active means well fitted curve in the direction sought with a large enough effect; inconclusive means small, poorly fitted or top-dose-only effect, or another doubt; inactive means no such curve, though single readings can be large; an effect the other way counts as inactive or inconclusive. Unless noted, on the % scale 0 is the no-effect control and ±100 the full control effect; potency means the concentration at half of the fitted maximal effect.

SMILES | HT1080 IDH1KD tx | DT40 TDP1 CPT | KB-3-1 tox | TDP1 cell noCPT | KB-V1 MDR tox | HT1080-NT tox
CC(C)c1ccc(CC(=O)N2CCC2(C)C(=O)Nc2ccc3c(c2)OCO3)cc1 (centres undefined) | ? | ? | ? | 18µM* | 21µM* | -11%
COc1cccc(CN(C)CC(=O)Nc2cc3oc4ccccc4c3cc2OC)c1 | 2% | 23µM* | ? | 21µM* | ? | 10%
O=C(C=Cc1ccco1)c1ccco1 | 10% | -16% | i | -25% | ? | 9%
Cc1ccccc1-c1noc(CSc2nnc(-c3ccncc3)n2-c2ccc(F)cc2)n1 | / | ? | i | 15µM* | i | /
CC1(C)CC(=O)C2=C(C1)OC1=C(C(=O)CC(C)(C)C1)C2c1ccccc1 | 12% | -19% | i | -16% | i | 6%
O=c1[nH]c(CCl)nc2cc(-c3ccc(F)cc3)sc12 | 7.3µM* | 5.2µM* | ? | 4.1µM* | ? | 15µM*
CC(Cl)C(=O)N1c2ccccc2CCc2ccccc21 (centres undefined) | 1% | ? | i | 13µM* | i | 2%
COc1ccc(CCN2C(=O)c3ccccc3NC2c2cc(Cl)c(O)c(OC)c2)cc1 (centres undefined) | 2.9µM* | 4.6µM* | ? | 4.1µM* | ? | 1.6µM*
COc1ccc(C(C)=NOC(=O)c2c(-c3ccccc3Cl)noc2C)cc1CN1CCOCC1 | -29% | ? | i | 7.3µM* | i | -11%
CCc1ccc(C2C3=C(CCCC3=O)OC3=C2C(=O)CCC3)cc1 | -3% | -15% | i | 3% | i | 1%
O=Cc1cn(CCC(=O)O)nc1-c1cccc(Br)c1 | -1% | -16% | i | -20% | i | 17%
C=CCNC(=O)c1n[nH]c2c1CC(C(C)(C)CC)CC2 (centres undefined) | 15% | ? | i | ? | i | 13%
CN(C)c1ccc(CNC(=O)c2ccc(NC(=O)N3CCCCc4ccccc43)cc2)cc1 | / | ? | i | ? | i | /
Cc1ccc(S(=O)(=O)c2cn(C)c3cc(N4CCCC(C)C4)c(F)cc3c2=O)c(C)c1 (centres undefined) | / | 23µM* | i | 23µM* | i | /
Cn1c(=O)oc2cc(S(=O)(=O)Nc3cccc(F)c3)ccc21 | 2% | -13% | i | -1% | i | -2%
O=C(NCc1cccnc1)c1ccc(NC(=O)c2ccc(Br)cc2)cc1 | 5.8µM* | 9.2µM* | i | 15µM* | i | 12µM*
CN(c1ncnc2c1c(-c1ccccc1)cn2-c1ccc(F)cc1)C1CCCCC1 | / | ? | / | 23µM* | / | /
CC(=O)Oc1ccc(C(=O)Nc2cccnc2)cc1 | -20% | ? | i | ? | i | -12%
Cc1ccc(F)cc1NC(=O)Nc1cc(C(C)(C)C)nn1C | 1% | 12% | i | -14% | i | 3%
CC(=O)Nc1cc2c(cc1[N+](=O)[O-])-c1ccccc1C2O (centres undefined) | -6% | ? | i | 12µM* | i | 1%
CCOC(=O)CC1=C(C(=O)OCC)C(c2cccnc2)C(C#N)=C(N)O1 (centres undefined) | 8% | -1% | i | 1% | i | 5%
CCCCCCCCCC[n+]1cccc2cc(Br)ccc21 | / | 0.63µM* | 1.3µM* | 1.3µM* | ? | /
CCOC(=O)c1ccccc1NC(=O)COC(=O)CCC1CCCC1 | 11% | -6% | i | 0% | i | 5%
O=C1Nc2ccccc2-n2nnnc2C1N1CCN(c2ccc(C(F)(F)F)cn2)CC1 (centres undefined) | 7% | 16µM* | ? | 21µM* | 21µM* | 13%
COCCCNC(=O)CSc1nc(-c2ccc(OC)c(OC)c2)[nH]c1-c1ccc(F)cc1 | / | 0% | i | -7% | i | /
SMILES | HT1080 IDH1KD tx | DT40 TDP1 CPT | KB-3-1 tox | TDP1 cell noCPT | KB-V1 MDR tox | HT1080-NT tox
CC(=O)Nc1cc(O)c2nonc2c1O | / | 0.63µM* | 2.6µM* | 0.71µM* | ? | /
O=[N+]([O-])c1ccc(/C=C/c2ccnc3ccccc23)c([N+](=O)[O-])c1 | / | 35µM* | i | 20µM* | i | /
CCOC(=O)c1c(C)n(C)c2ccc(OCC(O)Cn3nc(C)c(Br)c3C)cc12 (centres undefined) | -1% | 21µM* | ? | 18µM* | ? | -4%
CCN(C(=O)c1ccccc1F)c1nc(-c2ccc(OC)cc2)cs1 | -9% | 21µM* | ? | 21µM* | i | ?
CC1CC(C(F)F)n2nc(C(=O)Nc3sc4c(c3C#N)CCC(C(C)(C)C)C4)nc2N1 (centres undefined) | 5% | ? | 16µM* | ? | ? | 4%
COc1cc(/C=N/NC(=O)CCC(=O)Nc2ccc(Br)cc2)ccc1O | 1% | 5% | i | -17% | ? | -1%
CCCOc1ccc(Cl)cc1/C=C1/C(=O)ON=C1C | 5% | 29µM* | i | ? | i | 1%
N#Cc1nc(-c2ccc(COc3ccc(Cl)cc3)o2)oc1N1CCCCC1 | / | ? | i | ? | i | /
O=C(Nc1cnn(Cc2ccc(Cl)cc2)c1)c1cccs1 | ? | 12µM* | i | 8.2µM* | ? | ?
CCCCOc1ccc(C2=NC(c3ccncc3)=Nc3ccc(OCC)cc3N2)cc1 | / | 16µM* | i | ? | ? | /
O=C(NC1CCCCCC1)c1ccc(Cl)c(S(=O)(=O)N2CCOCC2)c1 | 10% | ? | i | 29µM* | i | 14%
CC1=NN(C(=O)c2cc(C)nn2C)C(O)(C(F)(F)F)C1 (centres undefined) | 15% | 0.65µM* | i | 0.92µM* | i | 6%
CN(Cc1ccc(F)cc1)C(=O)c1cccc(S(=O)(=O)NCc2ccccc2)c1 | -2% | ? | i | ? | i | -5%
COc1ccc(NC2=C(c3ccc(C(F)(F)F)cc3)C(=O)c3ccccc32)cc1 | / | ? | i | ? | i | /
Cc1cc(C(C)(C)C)c(O)c(C(C)(C)C)c1 | / | ? | i | 13µM*! | i | /
CC(C)C[C@H](NC(=O)N1CCn2c1nc1ccccc12)C(=O)N1CCCCC1 | 6% | ? | i | 21µM* | i | 13%

Source: PubChem BioAssay (National Center for Advancing Translational Sciences (NCATS))
